PNC inhibitor: inhibitors of perinucleolar compartment assembly | PC3M PTB-GFP, PNC prevalence imaging, 16 h; hits give low values | activity change (PNC), negative = inhibition, % at 10 µM | 140,000 compounds, 3.1% hits;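 active = readout at or below -70, meaning at least 70% loss of cells showing the perinucleolar compartment, a nuclear body marking cancer cells; inconclusive = readout between -30 and a set limit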;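 also: plate controls were DMSO wells for no effect and camptothecin positive control wells for full effect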
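Read-out is percentage of cells bearing a perinucleolar compartment, from automated 20x imaging of fixed, Hoechst-stained PC3M PTB-GFP cells. Cells were seeded 4 h, then exposed 16 h to compound (23 nl of library stock) in duplicate plates.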
HPGD inh: inhibitors of human 15-hydroxyprostaglandin dehydrogenase (HPGD) | P15428 | purified HPGD, NADH fluorescence kinetic, PGE2 substrate | Potency, µM, without a hit: top-dose activity change, negative = inhibition, actives largely listed as inhibitors | 150,000 compounds, 4.3% hits | AID 894; also: potency is read from the fitted curve at half-maximal effect
Target sequence (P15428 whole entry, looked up): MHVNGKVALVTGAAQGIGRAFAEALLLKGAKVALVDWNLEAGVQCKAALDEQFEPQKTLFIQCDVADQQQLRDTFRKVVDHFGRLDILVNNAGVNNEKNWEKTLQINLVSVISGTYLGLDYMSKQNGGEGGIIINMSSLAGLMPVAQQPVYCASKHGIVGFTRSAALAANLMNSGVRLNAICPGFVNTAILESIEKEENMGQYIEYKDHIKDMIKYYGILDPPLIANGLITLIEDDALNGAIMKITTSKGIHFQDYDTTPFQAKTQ
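NADH formation kinetics: reaction with 30 uM PGE2 and 1 mM NAD+ (final), 20 nM enzyme, Tris-HCl pH 8 with Tween 20, after 15 min compound preincubation at room temperature. Fluorescence change, last versus first of five reads.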
IMPase cell inh: membrane-permeable compound that blocks inositol monophosphatase; P97697; CHO-M1 cells, IP1 accumulation, HTRF TR-FRET ratio; inhibition (IP1 accumulation), % at 46.1 µM; 120,000 tested, under 10 active; AID 901; active = well fitted curve in the direction sought with a large enough effect in the signal ratio, not every such curve was filed as active; inconclusive = small, poorly fitted or top-dose-only effect, or a change in a side signal; inactive = no such curve, though single readings can be large or run the other way; the % refers to the signal ratio;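 also: cells stimulated with carbachol in lithium chloride buffer; plate controls were DMSO basal wells for no effect and reference inhibitor wells for full effect; higher means more IMPase inhibition seen as more IP1 and lower FRET ratio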
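CHO-M1 cells (CHO stably expressing M1 receptor), compound up to 46 uM final, stimulated with carbachol (50 uM as added) in buffer with 50mM LiCl, pH 7.4, 30 min at 37C. Cytosolic IP1 read by TR-FRET; AC50 from Hill fits.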
IMPase Li inh: cell-permeable IMPase inhibitors with lithium potentiation; CHO-M1 cells, IP1 TR-FRET (IP-One), carbachol + lithium; Potency, µM (highest dose often 59.4 µM), inactives show top-dose activity, negative = IMPase inhibition, most hits filed as inhibitors; 210,000 compounds, 0.35% hits; AID 1457; active = well fitted curve in the direction sought with a large enough effect; inconclusive = small, poorly fitted or top-dose-only effect, or another doubt; inactive = no such curve, though single readings can be large; an effect the other way counts as inactive or inconclusive;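 also: IP1 builds up when IMPase is blocked and the TR-FRET signal falls; potency is read from the fitted curve at half-maximal effect; plate controls were basal vehicle for no effect and high inhibitor control for full effect; nearly all actives have a fitted effect of over 50% in size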
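Lithium-sensitised IP1 accumulation assay; M1-expressing CHO cells treated 30 min at 37C with compound. Competitive antibody detection by time-resolved FRET followed a 10 min room-temperature lysis step.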
ALDH1A1 block: inhibitors of human aldehyde dehydrogenase 1A1; P00352; Purified ALDH1A1, NADH fluorescence, propionaldehyde substrate; Potency, µM (top dose mostly 75.3 µM), for the others: at the highest dose activity, negative = inhibition, usual class: inhibitors; 220,000 compounds, 7.3% hits;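 also: potency is read from the fitted curve at half-maximal effect; plate controls were no enzyme wells and a reference inhibitor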
Target sequence (P00352 whole entry, looked up): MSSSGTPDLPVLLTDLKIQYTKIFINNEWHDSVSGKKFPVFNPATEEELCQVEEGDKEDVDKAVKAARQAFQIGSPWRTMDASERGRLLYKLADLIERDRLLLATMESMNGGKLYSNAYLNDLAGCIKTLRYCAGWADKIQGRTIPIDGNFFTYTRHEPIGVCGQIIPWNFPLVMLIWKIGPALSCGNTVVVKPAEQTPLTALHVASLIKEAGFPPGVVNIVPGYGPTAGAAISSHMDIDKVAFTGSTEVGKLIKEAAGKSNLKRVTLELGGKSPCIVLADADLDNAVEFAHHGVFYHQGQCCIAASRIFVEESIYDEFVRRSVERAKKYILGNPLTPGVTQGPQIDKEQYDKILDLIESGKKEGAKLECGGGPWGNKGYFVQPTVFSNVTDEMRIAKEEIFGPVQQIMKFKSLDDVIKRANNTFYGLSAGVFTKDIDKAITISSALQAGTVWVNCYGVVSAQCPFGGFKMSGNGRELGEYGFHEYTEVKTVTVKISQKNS
12-hLO inh: 12-hLO (ALOX12) enzyme inhibition | AID 1452 | purified 12-hLO, xylenol orange hydroperoxide absorbance | Potency, µM (series often up to 57.1 µM), without a hit: at the highest dose activity change, negative = inhibition, usual class: inhibitors | 150,000 compounds, 0.12% hits | P18054; active = well fitted curve in the direction sought with a large enough effect; inconclusive = small, poorly fitted or top-dose-only effect, or another doubt; inactive = no such curve, though single readings can be large; an effect the other way counts as inactive or inconclusive; also: potency is read from the fitted curve at half-maximal effect; nearly all actives have a fitted effect of over 55% in size
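Lipoxygenase turnover measured by absorbance at 573 and 405 nm after Fe-XO development. Human 12hLO 150 nM, arachidonate 40 uM, pH 7.0 Hepes buffer with detergent; 15 min compound preincubation, 30 min reaction.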
An asterisk follows results filed as active; ? = inconclusive; . = not tested or not shown; [ ] = another dose, or the depositor's remark. Sampled rows, rich in hits. Any-hit rate of the full collection: about 11%. Unless noted, calls follow the shape of the dose curve; as a rule, active = well fitted inhibition curve with a large enough effect (not every such curve was filed as active); inconclusive = small, poorly fitted or top-dose-only effect, or another doubt; inactive = no such curve, though single readings can be large or run the other way. Unless noted, % is scaled to controls: 0 for no effect and ±100 for the full control effect.

SMILES	PNC inhibitor	HPGD inh	IMPase cell inh	IMPase Li inh	ALDH1A1 block	12-hLO inh
COc1cc(NC(=S)NCCc2ccc(S(N)(=O)=O)cc2)c(OC)cc1Cl	.	.	.	8%	11µM*	.
O=C(CSc1nc(O)cc(=O)n1-c1ccccc1)NC1CCCCC1	-1	-14%	-7	13%[38.3 µM]	25µM*	-18%
CCc1ccc(NC(=O)Cn2nc(C(F)(F)F)c3c2CCC3)cc1	76	-17%	6	0%[38.3 µM]	6%	2%
O=c1c(-c2ccc(F)cc2)nc2cnc(Nc3ccccc3)nc2n1C[C@H]1CCCO1	.	.	.	3%	25%	.
CCN(CC)S(=O)(=O)c1ccc(-c2nnc(SCC(=O)c3ccc(OC)cc3)o2)cc1	?	-7%	5	-20%[38.3 µM]	0.35µM*	-10%
CC(=O)Nc1ccc(NC(=O)C2CCN(C(=O)c3cccs3)CC2)cc1	.	.	.	-2%	13µM*	.
Cc1ccc(C(=O)O)cc1-n1c(C)cc(C=O)c1C	.	.	.	11%	2µM*	.
COC(=O)CCC(=O)Nc1sc(C)c(C)c1C(N)=O	14	14µM*	-4	-7%[38.3 µM]	13µM*	-8%
Cc1ccc(NC(=O)Nc2ccc(C(=O)N3CCOCC3)cc2)cc1	?	-27%	2	12%[38.3 µM]	8%	-2%
O=C(/C=C/c1ccc(F)cc1)NCc1ccco1	11	25µM*	.	0%	-3%	-20%
CN(CC(=O)N1CC(=O)N(CCc2ccccc2)C(=O)C1)S(=O)(=O)c1cccc2nsnc12	28	-1%	3	4%[38.3 µM]	?	-1%
CCOC(=O)c1c(NC(=S)NCC2CCCO2)sc(C)c1C (stereo not drawn)	.	.	.	-8%	18µM*	.
Cc1cc(C(F)F)n2ncc(C(=O)N3CCC(C(N)=O)CC3)c2n1	-18	-11%	-1	18%[38.3 µM]	-9%	3%
COC(=O)c1c(NC(=O)CN2CCN(c3ccccc3Cl)CC2)sc(C)c1C	15	-23%	-10	14%	3.5µM*	-4%
COc1ccc(C(=O)CSC2=C(C#N)C3(CCCCC3)C(C#N)=C(N)N2)cc1	5	.	6	.	8.9µM*	-27%
COC(=O)C1(C(=O)OC)CC2=C[C@H](CC2=O)Cc2ccccc2[C@@H]1C[N+](=O)[O-]	.	-6%	.	11%	-10%	3%
O=C1NC2(CCCc3ccccc32)C(=O)N1Cc1nnc(-c2ccccc2Br)o1 (stereo not drawn)	-83*	-28%	3	-7%[38.3 µM]	?	-7%
CCCOC(=O)c1c(NC(=O)CCCn2nc([N+](=O)[O-])cc2C)sc(C(=O)OC)c1C	-119*	-6%	-7	12%	?	0%
Cn1ncc(Cl)c1C(=O)Nc1ccc(Cl)cn1	-100*	-17%	-14	?	3%	-5%
Cc1nn2c(COc3ccc(NC(=O)c4ccccc4Cl)cc3)nnc2c2ccccc12	14	14µM*	.	9%	5%	-3%
COc1ccccc1NC(=O)CCN1CCCCC1	.	.	-4	.	.	.
O=C(COC(=O)C1CC(=O)N(Cc2ccco2)C1)c1ccc(OC(=O)c2ccco2)cc1 (stereo not drawn)	-11	18µM*	5	-5%	1.6µM*	-2%
COc1ccc(CN(CC2CCC(C(=O)O)CC2)C(=S)Nc2cc(C)ccc2C)cc1 (stereo not drawn)	.	.	.	-11%	3.5µM*	.
COC(=O)c1ccc(NC(=O)CSc2nc3cc4ccccc4cc3[nH]2)cc1	.	.	0	.	.	.
CCc1nn2c(=O)c(S(=O)(=O)Nc3ccc(Br)cc3F)c(C)nc2s1	.	.	9	.	.	.
SMILES	PNC inhibitor	HPGD inh	IMPase cell inh	IMPase Li inh	ALDH1A1 block	12-hLO inh
CC(C)C[C@@H](CC(=O)N[C@@H](CCC(=O)O)CC(=O)O)NC(=O)[C@@H]1CNCC[C@H]1NC(=O)C[C@@H](NC(=O)C[C@H](CO)NC(=O)[C@@H]1CNCC[C@H]1N)C(C)C	.	-1%	.	14%	-2%	1%
CC#CCN1c2ccccc2[C@]23C[C@@H](C(=O)OC)N(S(=O)(=O)c4ccc(C(F)(F)F)cc4)C2=NC(C(=O)OC)=C(C(=O)OC)[C@H]13	.	2%	.	1%	2%[13.5 µM]	2%[11.4 µM]
CCc1nnc2c(Nc3cccc(F)c3)nc3ccc(C(=O)c4ccccc4)cc3n12	.	.	0	.	.	.
COc1cc(NC(=S)N2CCCCC2C)cc(OC)c1OC (stereo not drawn)	.	.	.	2%	15%	.
CCn1c(=S)[nH]c2c(c1=O)C(C)(C)Cc1ccccc1-2	.	.	.	4.5µM*	4%	.
Cc1ccc(S(=O)(=O)Cc2ccc(C(=O)N3CCCCCC3)o2)cc1	-8	-6%	-9	-20%[38.3 µM]	?	-4%
CCCNC(=O)OC[C@@H]1O[C@H](CCO/N=C(\C)CCC(=O)OC[C@@H]2O[C@H](C#Cc3ccccc3)C=C[C@@H]2Oc2ccc(C)cc2)C=C[C@@H]1Oc1ccc(OC)cc1	.	.	.	.	11%[13.5 µM]	.
CC1CCc2c(sc(NC(=O)CCCn3cnc([N+](=O)[O-])n3)c2C(N)=O)C1 (stereo not drawn)	.	.	.	2%	-13%	.
O=C(c1cnc2n(c1=O)CCS2)N1CCCc2ccccc21	?	-11%	-8	16%	-3%	6%
Cc1cccc(C)c1[N+](=O)[O-]	.	-11%	.	1%	?	-2%
Cc1cc(C)c(C(=O)/C=C/c2ccco2)c(=O)[nH]1	.	.	.	-4%	11µM*	.
COc1ccc(NC(=O)C2C3C=CC(C3)C2C(=O)NCc2ccco2)c(OC)c1 (stereo not drawn)	13	25µM*	6	15%	?	-1%
Cc1ccc(-c2nnc(SCC(=O)N3CCOCC3)nc2-c2ccc(C)cc2)cc1	-29	18µM*	9	-3%[38.3 µM]	?	-11%
CNC(=S)N/N=C/c1cn(CCOc2ccc(OC)cc2)c2ccccc12	?	-27%	.	8%	-15%	?
CCOC(=O)C1CCCN(C(=O)Cn2sc3nc(C)cc(C)c3c2=O)C1 (stereo not drawn)	?	?	13	29%[38.3 µM]	?	-8%
NC(=O)C1CCN(c2nnnn2-c2ccccc2)CC1	-18	-7%	-1	24%[38.3 µM]	?	1%
CC(=O)c1ccc(OCC(=O)c2ccc(-c3ccccc3)cc2)cc1	-87*	-10%	.	-3%	-7%	-1%
N=C1[C@@H](O)[C@]2(I)c3ccccc3N3C(=N)[C@H](O)[C@@H]4c5ccccc5N1[C@@H]4[C@@H]32	.	4µM*	.	-9%	-4%[13.5 µM]	-17%[11.4 µM]
Cn1c(=O)[nH]c(=O)c2c1nc(SCCN1CCCCC1)n2CCCc1ccccc1	?	28µM*	-2	10%[38.3 µM]	?	-10%
O=[N+]([O-])c1ccc2[nH]ncc2c1	.	.	.	-2%	-1%	.
CCc1ccc(C(=O)/C=C/c2ccc([N+](=O)[O-])o2)cc1	15	-24%	-2	29%[38.3 µM]	3.5µM*	?
O=C(NCc1ccccc1)c1ccc2c(c1)C(=O)N(CC1CCCO1)C2=O (stereo not drawn)	-24	-20%	0	-10%[38.3 µM]	5µM*	-1%
C=CCC1C=CC(Oc2ccc(F)cc2C)C(CO)O1 (stereo not drawn)	.	.	.	.	9%[13.5 µM]	.
